In PubChem BioAssay (EPA / NIEHS):
Active and inactive are the calls of the source. Rule for the calls: active = hit-call score of the fitted dose curve at least 0.9, where 1 is the maximum; inactive = score below 0.9.

Key:
Settings in all cases: mRNA level, 48 h; actives raise or lower the signal
[1] = read-out: Lipase C (LIPC), LIPC (gene 3990); test: LTEA_HepaRG_LIPC: Life Technologies and Expression Analysis (LTEA) Assay for Lipase C (LIPC) using HepaRG (AID 2283514)
Outline: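 Differentiated human HepaRG cells in serum-free induction medium were exposed in duplicate for 48 h to eight concentrations (top 100 uM, half-log steps, 0.5% DMSO). LIPC mRNA was quantified by TaqMan qRT-PCR, normalized to ACTB, GAPDH and POLR2A, with bidirectional fitting versus DMSO.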

[2] = read-out: Lipoprotein lipase (LPL), LPL (gene 4023); test: LTEA_HepaRG_LPL: Life Technologies and Expression Analysis (LTEA) Assay for Lipoprotein lipase (LPL) using HepaRG (AID 2283515)
Outline: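 Differentiated human HepaRG cells in serum-free induction medium were exposed in duplicate for 48 h to eight half-log concentrations (top 100 uM) in 0.5% DMSO. LPL mRNA was quantified by TaqMan qRT-PCR, normalized to ACTB, GAPDH and POLR2A.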

[3] = read-out: MicroRNA 122 (MIR122), gene 406906; test: LTEA_HepaRG_MIR122: Life Technologies and Expression Analysis (LTEA) Assay for MicroRNA 122 (MIR122) using HepaRG (AID 2283516); note: the transcript read is the microRNA miR-122
Outline: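 Differentiated human HepaRG cells in serum-free induction medium exposed 48 h to 8 half-log concentrations from 100 uM in 0.5% DMSO, duplicate. MIR122 quantified by Fluidigm TaqMan qRT-PCR, normalised to ACTB, GAPDH, POLR2A; fold change fitted bidirectionally versus DMSO.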

[4] = read-out: matrix metalloproteinase-10 (MMP10), MMP10 (gene 4319); test: LTEA_HepaRG_MMP10: Life Technologies and Expression Analysis (LTEA) Assay for matrix metalloproteinase-10 (MMP10) using HepaRG (AID 2283517)
Outline: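 HepaRG, collagen I, ~100,000 cells/well; serum-free induction medium; 48 h exposure, duplicate, 8-pt half-log to 100 uM, 0.5% DMSO. Readout: TaqMan qRT-PCR, normalized to ACTB/GAPDH/POLR2A; bidirectional fit vs DMSO.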

[5] = read-out: MYC, MYC (gene 4609); test: LTEA_HepaRG_MYC: Life Technologies and Expression Analysis (LTEA) Assay for MYC using HepaRG (AID 2283518)
Outline: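 qRT-PCR read-out of MYC transcript (Fluidigm TaqMan, housekeeping-normalized) after 48 h chemical exposure of HepaRG cells; eight concentrations, top 100 uM, half-log steps. Bidirectional curve fitting against 0.5% DMSO vehicle baseline.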

[6] = read-out: matrix metalloproteinase-3 (MMP3), MMP3 (gene 4314); test: LTEA_HepaRG_MMP3: Life Technologies and Expression Analysis (LTEA) Assay for matrix metalloproteinase-3 (MMP3) using HepaRG (AID 2283519)
Outline: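 Differentiated human HepaRG cells, plated 48 h on collagen I, were exposed in duplicate for 48 h in serum-free induction medium to eight half-log concentrations up to 100 uM in 0.5% DMSO. MMP3 mRNA was quantified by TaqMan qRT-PCR, normalised to ACTB, GAPDH and POLR2A.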

[7] = read-out: Paternally Expressed 10 (PEG10), PEG10 (gene 23089); test: LTEA_HepaRG_PEG10: Life Technologies and Expression Analysis (LTEA) Assay for Paternally Expressed 10 (PEG10) using HepaRG (AID 2283520)
Outline: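 Differentiated HepaRG cells exposed 48 h in serum-free induction medium to eight half-log concentrations topping at 100 uM, 0.5% DMSO, in duplicate. PEG10 mRNA quantified by TaqMan qRT-PCR, normalized to ACTB, GAPDH and POLR2A; bidirectional fit versus DMSO.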

[8] = read-out: Nuclear factor NF-kappa-B p105 subunit (Homo sapiens) (UniProt P19838); test: LTEA_HepaRG_NFKB1: Life Technologies and Expression Analysis (LTEA) Assay for Nuclear Factor Kappa B Subunit 1 (NFKB1) using HepaRG (AID 2283521);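 note: TaqMan qRT-PCR transcript normalised to ACTB GAPDH and POLR2A housekeeping genes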
Outline: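 Differentiated human HepaRG cells were exposed for 48 h in serum-free induction medium to eight concentrations (top 100 uM, half-log steps, 0.5% DMSO), in duplicate. NFKB1 mRNA was measured by TaqMan qRT-PCR, normalized to ACTB/GAPDH/POLR2A, and fitted bidirectionally against DMSO.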

[9] = read-out: Protein phosphatase 2A (PPP2R4), PTPA (gene 5524); test: LTEA_HepaRG_PPP2R4: Life Technologies and Expression Analysis (LTEA) Assay for Protein phosphatase 2A (PPP2R4) using HepaRG (AID 2283522)
Outline: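 Differentiated human HepaRG cells in serum-free induction medium were exposed 48 h to 8 concentrations (top 100 µM, half-log steps, duplicate) in 0.5% DMSO. PPP2R4 mRNA was measured by TaqMan qRT-PCR, normalised to ACTB, GAPDH and POLR2A, and fitted bidirectionally versus DMSO.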

[10] = read-out: Phosphatase and tensin (PTEN), PTEN (gene 5728); test: LTEA_HepaRG_PTEN: Life Technologies and Expression Analysis (LTEA) Assay for Phosphatase and tensin (PTEN) using HepaRG (AID 2283523)
Outline: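 Differentiated human HepaRG cells, plated 48 h then switched to serum-free induction medium, were exposed in duplicate for 48 h to eight half-log concentrations up to 100 uM in 0.5% DMSO. PTEN mRNA measured by TaqMan qRT-PCR, normalized to ACTB/GAPDH/POLR2A, bidirectional fit versus DMSO.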

[11] = read-out: solute carrier (SLC22A1), SLC22A1 (gene 6580); test: LTEA_HepaRG_SLC22A1: Life Technologies and Expression Analysis (LTEA) Assay for solute carrier (SLC22A1) using HepaRG (AID 2283524)
Outline: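 Human HepaRG cells were plated 48 h, switched to serum-free induction medium, then exposed in duplicate for 48 h to 8-point half-log series from 100 uM in 0.5% DMSO. SLC22A1 mRNA measured by qRT-PCR, normalized to ACTB/GAPDH/POLR2A, fitted bidirectionally versus DMSO.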

[12] = read-out: Pyruvate Dehydrogenase Kinase 4 (PDK4), PDK4 (gene 5166); test: LTEA_HepaRG_PDK4: Life Technologies and Expression Analysis (LTEA) Assay for Pyruvate Dehydrogenase Kinase 4 (PDK4) using HepaRG (AID 2283525)
Outline: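 Differentiated human HepaRG cells, pre-cultured 48 h, were exposed in duplicate for 48 h in serum-free induction medium to eight half-log concentrations up to 100 uM in 0.5% DMSO. PDK4 mRNA was quantified by qRT-PCR, normalized to ACTB, GAPDH and POLR2A, bidirectional fitting versus DMSO.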

[13] = read-out: NAD(P)H dehydrogenase [quinone] 1 (NQO1), NQO1 (gene 1728); test: LTEA_HepaRG_NQO1: Life Technologies and Expression Analysis (LTEA) Assay for NAD(P)H dehydrogenase [quinone] 1 (NQO1) using HepaRG (AID 2283526)
Outline: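 Differentiated human HepaRG cells in serum-free induction medium, dosed in duplicate for 48 h at 8 half-log concentrations up to 100 uM in 0.5% DMSO. NQO1 mRNA by qRT-PCR normalized to ACTB, GAPDH, POLR2A; bidirectional fit versus DMSO baseline.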

[14] = read-out: Nuclear factor erythroid 2-related factor 2 (Homo sapiens) (UniProt Q16236); test: LTEA_HepaRG_NFE2L2: Life Technologies and Expression Analysis (LTEA) Assay for Nuclear factor erythroid 2-related factor 2 (NFE2L2) Transcription Factor using HepaRG (AID 2283527);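 note: TaqMan qRT-PCR transcript level normalised to ACTB GAPDH and POLR2A housekeeping genes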
Outline: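 Differentiated human HepaRG cells in serum-free induction medium were exposed for 48 h to eight concentrations (top 100 uM, half-log dilutions, 0.5% DMSO), in duplicate. NFE2L2 mRNA was quantified by TaqMan qRT-PCR, normalized to ACTB, GAPDH and POLR2A, with bidirectional fitting versus DMSO.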

[15] = read-out: succinate dehydrogenase complex iron sulfur subunit B (SDHB), SDHB (gene 6390); test: LTEA_HepaRG_SDHB: Life Technologies and Expression Analysis (LTEA) Assay for succinate dehydrogenase complex iron sulfur subunit B (SDHB) using HepaRG (AID 2283528)
Outline: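 HepaRG, 48 h exposure, 8-pt half-log series from 100 uM in 0.5% DMSO, duplicates. Readout: SDHB mRNA by Fluidigm qRT-PCR vs housekeeping genes; bidirectional fit relative to DMSO.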

[16] = read-out: Signal transducer and activator of transcription 3 (Homo sapiens) (UniProt P40763); test: LTEA_HepaRG_STAT3: Life Technologies and Expression Analysis (LTEA) Assay for Signal transducer and activator of transcription (STAT3) using HepaRG (AID 2283529)
Outline: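 Differentiated human HepaRG cells in serum-free induction medium were exposed in duplicate for 48 h to eight half-log concentrations up to 100 uM in 0.5% DMSO. STAT3 mRNA was quantified by TaqMan qRT-PCR, normalized to ACTB, GAPDH and POLR2A, and fitted bidirectionally against DMSO.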

[17] = read-out: solute carrier (SLCO1B1), SLCO1B1 (gene 10599); test: LTEA_HepaRG_SLCO1B1: Life Technologies and Expression Analysis (LTEA) Assay for solute carrier (SLCO1B1) using HepaRG (AID 2283530)
Outline: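 SLCO1B1 transcript read by qRT-PCR (Fluidigm arrays), normalized to three housekeeping genes, after 48 h chemical exposure of HepaRG cells; bidirectional concentration-response fitting versus 0.5% DMSO baseline. Eight-point half-log series, maximum 100 uM.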

[18] = read-out: sulfotransferase 2A1 (SULT2A1), SULT2A1 (gene 6822); test: LTEA_HepaRG_SULT2A1: Life Technologies and Expression Analysis (LTEA) Assay for sulfotransferase 2A1 (SULT2A1) using HepaRG (AID 2283531)
Outline: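 HepaRG, 48 h chemical exposure, 8-pt half-log curve from 100 uM in 0.5% DMSO, duplicates. Readout: TaqMan qRT-PCR of SULT2A1 mRNA, housekeeping-normalized. Bidirectional fit vs DMSO baseline.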

Measured: outcome

Nuclear factor erythroid 2-related factor 2 (Homo sapiens), sequence (Q16236 whole entry, looked up): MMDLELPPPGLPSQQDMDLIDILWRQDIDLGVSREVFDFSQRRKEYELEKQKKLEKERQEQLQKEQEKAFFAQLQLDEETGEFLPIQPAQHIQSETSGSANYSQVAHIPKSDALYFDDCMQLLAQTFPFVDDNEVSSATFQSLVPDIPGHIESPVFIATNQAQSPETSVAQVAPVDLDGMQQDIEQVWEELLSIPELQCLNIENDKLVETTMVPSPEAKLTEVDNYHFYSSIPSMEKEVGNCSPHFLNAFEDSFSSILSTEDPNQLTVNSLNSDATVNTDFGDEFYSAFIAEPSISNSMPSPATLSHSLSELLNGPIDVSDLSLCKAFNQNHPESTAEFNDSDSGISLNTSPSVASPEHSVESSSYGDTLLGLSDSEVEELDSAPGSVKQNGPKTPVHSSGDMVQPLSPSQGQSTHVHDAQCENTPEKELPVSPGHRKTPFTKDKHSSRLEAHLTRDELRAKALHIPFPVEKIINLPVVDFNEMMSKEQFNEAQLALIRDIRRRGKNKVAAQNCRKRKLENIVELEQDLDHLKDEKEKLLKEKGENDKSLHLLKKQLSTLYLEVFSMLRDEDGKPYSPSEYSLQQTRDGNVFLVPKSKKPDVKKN
Signal transducer and activator of transcription 3 (Homo sapiens), sequence (P40763 whole entry, looked up): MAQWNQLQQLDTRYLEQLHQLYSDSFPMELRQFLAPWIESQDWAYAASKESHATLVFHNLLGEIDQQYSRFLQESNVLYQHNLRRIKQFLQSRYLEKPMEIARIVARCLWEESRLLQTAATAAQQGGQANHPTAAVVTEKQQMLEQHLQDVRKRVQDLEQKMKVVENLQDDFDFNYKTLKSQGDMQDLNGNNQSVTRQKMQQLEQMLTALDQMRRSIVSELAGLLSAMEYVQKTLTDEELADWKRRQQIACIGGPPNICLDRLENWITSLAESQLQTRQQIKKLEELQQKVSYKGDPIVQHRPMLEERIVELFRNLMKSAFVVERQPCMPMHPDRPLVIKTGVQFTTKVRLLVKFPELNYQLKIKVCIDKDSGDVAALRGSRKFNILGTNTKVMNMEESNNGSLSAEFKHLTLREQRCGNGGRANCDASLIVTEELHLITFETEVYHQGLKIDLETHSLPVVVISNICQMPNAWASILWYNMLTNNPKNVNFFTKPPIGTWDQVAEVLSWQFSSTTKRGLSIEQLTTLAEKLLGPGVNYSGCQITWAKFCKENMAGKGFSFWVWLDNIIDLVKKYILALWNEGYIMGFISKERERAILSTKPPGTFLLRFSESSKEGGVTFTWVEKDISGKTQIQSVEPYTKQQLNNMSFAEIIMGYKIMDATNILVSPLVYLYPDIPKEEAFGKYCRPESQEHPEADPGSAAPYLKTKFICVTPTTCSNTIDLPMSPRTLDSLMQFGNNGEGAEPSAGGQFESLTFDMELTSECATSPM
Nuclear factor NF-kappa-B p105 subunit (Homo sapiens), sequence (P19838 whole entry, looked up): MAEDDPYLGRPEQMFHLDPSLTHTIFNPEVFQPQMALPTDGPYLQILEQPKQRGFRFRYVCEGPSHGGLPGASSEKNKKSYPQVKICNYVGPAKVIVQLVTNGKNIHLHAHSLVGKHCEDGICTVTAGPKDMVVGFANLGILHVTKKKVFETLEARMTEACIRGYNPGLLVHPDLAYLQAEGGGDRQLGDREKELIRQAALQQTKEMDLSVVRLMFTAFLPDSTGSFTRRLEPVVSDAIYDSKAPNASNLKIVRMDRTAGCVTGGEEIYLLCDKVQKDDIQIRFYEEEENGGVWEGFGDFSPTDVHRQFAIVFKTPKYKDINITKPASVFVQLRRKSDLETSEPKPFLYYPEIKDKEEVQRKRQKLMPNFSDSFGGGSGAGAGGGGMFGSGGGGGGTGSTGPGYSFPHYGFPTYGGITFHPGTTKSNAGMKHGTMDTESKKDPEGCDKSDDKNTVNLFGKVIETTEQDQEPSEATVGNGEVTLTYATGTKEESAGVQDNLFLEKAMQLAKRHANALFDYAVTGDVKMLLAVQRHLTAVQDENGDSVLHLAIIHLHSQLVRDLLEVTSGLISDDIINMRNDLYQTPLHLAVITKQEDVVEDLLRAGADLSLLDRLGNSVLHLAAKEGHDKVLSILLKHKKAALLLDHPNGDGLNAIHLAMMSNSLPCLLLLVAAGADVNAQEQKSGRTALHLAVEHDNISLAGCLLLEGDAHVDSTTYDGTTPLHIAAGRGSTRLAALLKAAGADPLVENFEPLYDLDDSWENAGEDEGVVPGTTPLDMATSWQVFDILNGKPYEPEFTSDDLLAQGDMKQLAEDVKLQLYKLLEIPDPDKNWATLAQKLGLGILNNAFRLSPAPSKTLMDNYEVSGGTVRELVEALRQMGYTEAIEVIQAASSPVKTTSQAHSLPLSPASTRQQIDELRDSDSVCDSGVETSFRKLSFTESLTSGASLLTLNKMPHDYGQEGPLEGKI

c1cc[n+]2c(c1)-c1cccc[n+]1CC2
inactive: all assays above
